Measurements from PubChem BioAssay (Tox21).
Records with an inconclusive call do not appear. Active and inactive are the calls of the source. Unless noted, the call rests on the fitted dose curve; in most records, active means well fitted curve in the direction sought with a large enough effect in the repeat runs; inconclusive means weak or mixed curves; inactive means no such curve, though single readings can be large; an effect the other way counts as inactive or inconclusive.

Experiments:
[1] = target: Peroxisome proliferator-activated receptor delta (Homo sapiens) (UniProt Q03181); assay: qHTS assay to identify small molecule agonists of the peroxisome proliferator-activated receptor delta (PPARd) signaling pathway (AID 743212; calls by dose curve;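 further: HEK293H cells with PPARd UAS beta-lactamase reporter GeneBLAzer system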)
Summary of the method: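 Steps: seed PPARd-bla HEK293H cells; incubate 5 h, 37 C, 5% CO2; add compounds in DMSO; incubate, 37 C; add LiveBLAzer B/G FRET substrate; hold 2 h at room temperature; measure fluorescence.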

[2] = qHTS assay to identify small molecule antagonists of the peroxisome proliferator-activated receptor delta (PPARd) signaling pathway - cell viability counter screen (AID 743213); further: nearly all actives have a fitted effect of over 50% in size
Summary of the method: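 Luminescence from CellTiter-Glo, added after the bla read and incubated 30 min at room temperature, gives viability of HEK293H PPARd-bla cells exposed to compounds for 17 h at 37 C with 300 nM L165041.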

[3] = target: Peroxisome proliferator-activated receptor delta (Homo sapiens) (UniProt Q03181); assay: qHTS assay to identify small molecule antagonists of the peroxisome proliferator-activated receptor delta (PPARd) signaling pathway (AID 743215; active means well fitted inhibition curve with a large enough effect in the signal ratio in the repeat runs, not every such curve was filed as active; the % refers to the signal ratio;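 further: cells stimulated with agonist L165041 at 300 nM final during compound exposure; series mostly up to about 62 µM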)
Summary of the method: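 Screen format: qHTS, antagonist mode. HEK293H PPARd-bla cells received compound and 300 nM L165041 (final), 17 h, 37 C. Beta-lactamase detected via FRET substrate fluorescence, 2 h, room temperature.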

[4] = qHTS assay to identify small molecule antagonists of the farnesoid-X-receptor (FXR) signaling pathway - cell viability counter screen (AID 743221; active means well fitted cell-killing curve with a large enough effect in the repeat runs, not every such curve was filed as active; further: nearly all actives have a fitted effect of over 50% in size)
Summary of the method: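 After a 5 h settling period, FXR-bla HEK 293T cells receive compound and chenodeoxycholic acid (50 uM final) and incubate 16 h at 37 C; CellTiter-Glo luminescence, read after 30 min at room temperature, reports cell viability.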

[5] = target: Vitamin D3 receptor (Homo sapiens) (UniProt P11473); assay: qHTS assay to identify small molecule agonists of the vitamin D receptor (VDR) signaling pathway (AID 743222; calls by dose curve)
Summary of the method: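 Using LiveBLAzer B/G FRET detection, agonism was scored in VDR-bla cells exposed overnight (16 h, 37C) to DMSO-dissolved compounds; substrate incubation was 2 h at room temperature.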

[6] = target: Vitamin D3 receptor (Homo sapiens) (UniProt P11473); assay: qHTS assay to identify small molecule antagonists of the vitamin D receptor (VDR) signaling pathway (AID 743223; active means well fitted inhibition curve with a large enough effect in the signal ratio in the repeat runs, not every such curve was filed as active; the % refers to the signal ratio)
Summary of the method: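 Reporter line VDR-bla; stimulus 1alpha,25-(OH)2 vitamin D3, 3 nM final; compound co-addition, 16 h 37C/5% CO2; LiveBLAzer B/G substrate 2 h RT; fluorescence intensity.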

[7] = qHTS assay to identify small molecule agonists of the vitamin D receptor (VDR) signaling pathway - cell viability counter screen (AID 743224); further: series mostly up to about 63 µM; nearly all actives have a fitted effect of over 50% in size
Summary of the method: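 Counter screen for cytotoxicity: VDR-bla cells at 2,000 cells/well, 16 h compound exposure, then CellTiter-Glo luminescence after the beta-lactamase measurement.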

[8] = qHTS assay to identify small molecule agonists of the farnesoid-X-receptor (FXR) signaling pathway - cell viability counter screen (AID 743218); further: nearly all actives have a fitted effect of over 45% in size
Summary of the method: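 Same-well cytotoxicity check on FXR-UAS-bla HEK 293T cells: 5 h attachment, 16 h compound at 37 C, CellTiter-Glo luminescence read at room temperature after 30 min.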

[9] = target: Bile acid receptor (Homo sapiens) (UniProt Q96RI1); assay: qHTS assay to identify small molecule agonists of the farnesoid-X-receptor (FXR) signaling pathway (AID 743220; active means well fitted activation curve with a large enough effect in the signal ratio in the repeat runs, not every such curve was filed as active; the % refers to the signal ratio)
Summary of the method: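 FXR-UAS-bla HEK 293T cells carrying a UAS-driven beta-lactamase reporter were plated for 5 h at 37C/5% CO2, then exposed to DMSO-dissolved Tox21 10K compounds for 16 h at 37C. A LiveBLAzer B/G FRET substrate was loaded for 2 h at room temperature before fluorescence reading.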

[10] = target: Bile acid receptor (Homo sapiens) (UniProt Q96RI1); assay: qHTS assay to identify small molecule antagonists of the farnesoid-X-receptor (FXR) signaling pathway (AID 743217; active means well fitted inhibition curve with a large enough effect in the signal ratio in the repeat runs, not every such curve was filed as active; the % refers to the signal ratio)
Summary of the method: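 Quantitative HTS, beta-lactamase reporter format: FXR-UAS-bla HEK 293T cells co-treated 16 h at 37 °C with compounds and 50 uM final chenodeoxycholic acid, then read by B/G FRET fluorescence.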

Measured: Potency

Chain of Bile acid receptor (Homo sapiens) (Q96RI1 whole entry, looked up): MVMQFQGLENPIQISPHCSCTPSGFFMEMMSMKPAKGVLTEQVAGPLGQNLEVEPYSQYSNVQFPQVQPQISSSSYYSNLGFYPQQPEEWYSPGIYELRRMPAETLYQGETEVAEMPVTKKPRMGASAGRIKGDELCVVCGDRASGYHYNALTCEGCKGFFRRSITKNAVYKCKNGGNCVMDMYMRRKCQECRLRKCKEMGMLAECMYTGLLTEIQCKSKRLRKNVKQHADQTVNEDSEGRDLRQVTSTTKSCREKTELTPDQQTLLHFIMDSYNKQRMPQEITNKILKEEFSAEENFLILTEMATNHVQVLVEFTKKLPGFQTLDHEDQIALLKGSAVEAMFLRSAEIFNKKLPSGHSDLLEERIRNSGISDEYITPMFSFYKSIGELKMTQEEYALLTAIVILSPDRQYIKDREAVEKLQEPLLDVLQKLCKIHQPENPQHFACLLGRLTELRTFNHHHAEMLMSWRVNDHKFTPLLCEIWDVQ
Chain of Vitamin D3 receptor (Homo sapiens) (P11473 whole entry, looked up): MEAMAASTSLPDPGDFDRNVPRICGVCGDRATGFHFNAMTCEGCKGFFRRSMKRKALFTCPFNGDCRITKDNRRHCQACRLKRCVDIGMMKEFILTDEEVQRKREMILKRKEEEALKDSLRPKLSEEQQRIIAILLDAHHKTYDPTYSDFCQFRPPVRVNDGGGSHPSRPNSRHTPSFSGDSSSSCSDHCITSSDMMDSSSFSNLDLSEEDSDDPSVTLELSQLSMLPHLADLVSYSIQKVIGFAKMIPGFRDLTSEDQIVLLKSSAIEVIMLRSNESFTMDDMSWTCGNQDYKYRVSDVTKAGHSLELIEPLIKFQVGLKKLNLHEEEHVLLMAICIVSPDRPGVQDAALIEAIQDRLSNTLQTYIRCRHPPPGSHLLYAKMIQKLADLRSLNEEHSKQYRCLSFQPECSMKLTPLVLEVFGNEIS
Chain of Peroxisome proliferator-activated receptor delta (Homo sapiens) (Q03181 whole entry, looked up): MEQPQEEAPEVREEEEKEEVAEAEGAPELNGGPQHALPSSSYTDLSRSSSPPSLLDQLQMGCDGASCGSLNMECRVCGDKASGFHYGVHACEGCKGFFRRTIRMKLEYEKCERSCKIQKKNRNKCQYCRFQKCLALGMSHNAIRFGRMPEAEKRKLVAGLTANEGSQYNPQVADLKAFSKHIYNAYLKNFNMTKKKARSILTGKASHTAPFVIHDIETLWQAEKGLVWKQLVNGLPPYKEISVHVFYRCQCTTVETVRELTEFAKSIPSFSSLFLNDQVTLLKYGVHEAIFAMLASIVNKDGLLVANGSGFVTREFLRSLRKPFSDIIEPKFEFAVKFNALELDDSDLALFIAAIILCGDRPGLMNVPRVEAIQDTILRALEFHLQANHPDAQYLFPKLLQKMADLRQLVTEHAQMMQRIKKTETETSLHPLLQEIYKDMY

CCCCN1C[C@H](O)[C@@H](O)[C@H](O)[C@H]1CO
not listed: [8] | [9] | [10]
inactive: all other assays above

CCCOCCC
inactive: [1] | [2] | [8] | [4] | [5] | [7]

CC1(C)C(=O)N(Cl)C(=O)N1Br
inactive: [1] | [2] | [8] | [9] | [4] | [7]

CCc1cc2cc(OC)c(OC)cc2c(Cc2ccccc2)n1
not listed: [2] | [6] | [10]
inactive: all other assays above

Cc1ccsc1C(=CCCN1CCC[C@@H](C(=O)O)C1)c1sccc1C
inactive: [1] | [2] | [3] | [4] | [7]

C/C(=N\O)[C@@H](C)NCC(C)(C)CN[C@H](C)/C(C)=N/O
not listed: [3] | [9] | [10]
inactive: all other assays above

CCCCNc1ccc(C(=O)OCCN(CC)CC)cc1
inactive: [1] | [3] | [8] | [4] | [7]

Cc1nc(-c2ccccn2)ncc1C(=O)Nn1cc(C)c2cc(F)ccc21
not listed: [3] | [5] | [9]
inactive: all other assays above

CC/C=C\CCOC(=O)CCCCC
inactive: [1] | [2] | [3] | [4] | [7]

COC(=O)N[C@H](C(=O)N[C@@H](Cc1ccccc1)[C@@H](O)CN(Cc1ccc(-c2ccccn2)cc1)NC(=O)[C@@H](NC(=O)OC)C(C)(C)C)C(C)(C)C
not listed: [8] | [9] | [10]
inactive: all other assays above

CC(C)(C)c1cccc(O)c1
inactive: [1] | [2] | [3] | [4] | [6] | [7]

CC(C)C[C@H](NC(=O)OCC1c2ccccc2-c2ccccc21)C(=O)O
not listed: [3] | [5] | [6]
inactive: all other assays above

CCCS(=O)c1ccc2nc(NC(=O)OC)[nH]c2c1 (centres undefined)
inactive: [1] | [2] | [8] | [9] | [4] | [7]

CCN(O)CC
inactive: [1] | [3] | [4] | [5] | [6] | [7]

CCN(CCCc1ccccc1)CCCc1ccccc1
not listed: [2] | [10]
inactive: all other assays above

O=C(CCCl)NCc1ccccc1
inactive: [1] | [2] | [3] | [4] | [5] | [6]

C[C@@H]1CN(c2c(F)c(N)c3c(=O)c(C(=O)O)cn(C4CC4)c3c2F)C[C@H](C)N1
not listed: [3] | [5]
inactive: all other assays above

CCOc1ccc(OCC)c(Cl)c1
inactive: [1] | [2] | [10] | [9] | [4] | [7]

CCc1cc(Cl)c(OC)c(C(=O)NC[C@@H]2CCCN2CC)c1O
inactive: [1] | [2] | [3] | [5] | [6] | [7]

O=C(O)CN(CCN(CC(=O)O)CC(=O)O)CCN(CC(=O)O)CC(=O)O
inactive: [1] | [2] | [4] | [5] | [7]

C[C@@H](N)C(=O)O
inactive: [1] | [2] | [8] | [6]

CCOC(=O)NCCC[Si](OCC)(OCC)OCC
inactive: [1] | [2] | [3] | [7]

CCC(=O)O[C@]1(C(=O)SCF)[C@H](C)C[C@H]2[C@@H]3C[C@H](F)C4=CC(=O)C=C[C@]4(C)[C@@]3(F)[C@@H](O)C[C@@]21C
inactive: [1] | [3] | [8] | [4] | [7]

Cc1nnc(SCC2=C(C(=O)O)N3C(=O)[C@@H](NC(=O)Cn4cnnn4)[C@H]3SC2)s1
inactive: [1] | [2] | [3] | [4]

O=C(C(Cl)Cl)N1CCOC12CCCCC2
not listed: [3] | [5]
inactive: all other assays above

CC(C)C(=O)OC/C=C/c1ccccc1
not listed: [2] | [4] | [8]
inactive: all other assays above

COc1ccccc1N1CCN(CCCNc2cc(=O)n(C)c(=O)n2C)CC1
not listed: [8] | [9] | [10]
inactive: all other assays above

CC(C)C1=CC2=CC[C@@H]3[C@](C)(CCC[C@@]3(C)C(=O)O)[C@H]2CC1
inactive: [1] | [2] | [4] | [6] | [7]

CCCCNCCCC
not listed: [2] | [9] | [10]
inactive: all other assays above

CCCc1c2oc(C(=O)O)cc(=O)c2cc2c(=O)cc(C(=O)O)n(CC)c12
not listed: [1] | [10]
inactive: all other assays above

Cc1ncc(CO)c(CN)c1O
inactive: [2] | [3] | [8] | [5] | [7]

N#Cc1ccc(C(c2ccc(C#N)cc2)n2cncn2)cc1
not listed: [1] | [8] | [10]
inactive: all other assays above

CC(=O)N[C@@H](CC(C)C)C(=O)O
not listed: [2] | [3] | [10]
inactive: all other assays above

O=C(O[C@@H](C(=O)O)[C@@H](OC(=O)c1ccccc1)C(=O)O)c1ccccc1
inactive: [2] | [3] | [8] | [4] | [7]
